{"source": "PubChem BioAssay (Tox21)", "note": "Results filed as inconclusive are left out. Values without a mark were called inactive. Active and inactive are the calls of the source. Calls follow the shape of the dose curve; as a rule, active = well fitted activation curve with a large enough effect in the signal ratio in the repeat runs (not every such curve was filed as active); inconclusive = weak or mixed curves, or effect the other way; inactive = no such curve, though single readings can be large or run the other way; the % refers to the signal ratio. % is scaled to controls: 0 for no effect and ±100 for the full control effect; potency is read from the fitted curve at half-maximal effect.", "data": [{"target": "Glucocorticoid receptor (Homo sapiens) (UniProt P04150)", "sequence (P04150 whole entry, looked up)": "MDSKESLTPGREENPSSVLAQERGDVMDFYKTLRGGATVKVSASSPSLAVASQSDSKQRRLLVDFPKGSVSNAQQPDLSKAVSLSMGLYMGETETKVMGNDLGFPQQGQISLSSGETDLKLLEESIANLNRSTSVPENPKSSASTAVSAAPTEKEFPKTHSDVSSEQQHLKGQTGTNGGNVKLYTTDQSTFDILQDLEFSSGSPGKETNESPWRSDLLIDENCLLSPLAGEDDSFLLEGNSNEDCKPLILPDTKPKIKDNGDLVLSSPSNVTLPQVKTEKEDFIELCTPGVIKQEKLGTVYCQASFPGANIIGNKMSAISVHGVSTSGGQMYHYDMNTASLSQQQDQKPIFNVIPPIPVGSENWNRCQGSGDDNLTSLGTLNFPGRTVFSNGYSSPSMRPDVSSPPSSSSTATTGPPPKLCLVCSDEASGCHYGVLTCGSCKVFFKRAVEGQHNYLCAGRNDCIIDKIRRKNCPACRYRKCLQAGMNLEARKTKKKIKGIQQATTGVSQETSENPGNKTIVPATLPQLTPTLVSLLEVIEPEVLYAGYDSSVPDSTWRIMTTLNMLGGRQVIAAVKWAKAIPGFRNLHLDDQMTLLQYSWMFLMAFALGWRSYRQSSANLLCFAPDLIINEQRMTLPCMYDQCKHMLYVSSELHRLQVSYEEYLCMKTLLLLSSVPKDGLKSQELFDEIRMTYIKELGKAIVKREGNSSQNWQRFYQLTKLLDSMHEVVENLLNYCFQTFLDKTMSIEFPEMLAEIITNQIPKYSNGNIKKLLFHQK", "assay": "qHTS assay to identify small molecule agonists of the glucocorticoid receptor (GR) signaling pathway (AID 720691)", "settings": "GR-bla HeLa, beta-lactamase reporter ratio, 18 h; series mostly up to 62.4 µM; activation: at the top concentration", "from_the_text": "U.S. Tox21 Program National Center for Advancing Translational Sciences [NCATS] NIH Chemical Genomics Center [NCGC] U.S. Environmental Protection Agency [EPA] National Institutes of Environmental Health Sciences [NIEHS] National Toxicology Program [NTP] U.S. Food and Drug Administration [FDA] Tox21 Assay Overview: The Glucocorticoid receptor (GR) is one of the members of the nuclear receptor family of ligand-dependent transcription factors. GR plays a critical role in carbohydrate, protein and lipid metabolisms and programmed cell death. CellSensor GR-bla HeLa cell line (Invitrogen) contains a beta-lactamase reporter gene under the control of the glucocorticoid response element stably integrated into HeLa cells, a cervical cancer cell line that expresses glucocorticoid receptor. The activation of the reporter gene under culture conditions can be detected by fluorescence intensity. This cell line has been used to screen the Tox21 10K compound library and to identify the compounds that activate the GR signaling.\nTox21 Assay Protocol Summary: The GR-bla HeLa cells were dispensed at 1500 cells/6 ul/well in 1536-well black wall/clear bottom plates using a Multidrop Combi (ThermoFisher Scientific, Waltham, MA) dispenser. After the assay plates were incubated at a 37 C/5% CO2 incubator for 4 hours, 23 nL of compounds dissolved in DMSO, positive controls or DMSO only was transferred to the assay plate by a pintool station (Kalypsys, San Diego, CA). The plates were incubated at 37 C for 18 hours. After 1 uL of LiveBLAzerTM B/G FRET substrate was added using a Flying Reagent Dispenser (Aurora Discovery, San Diego, CA), the plates were incubated at room temperature for 2 hours, and fluorescence intensity was measured by an Envision plate reader (PerkinElmer, Shelton, CT).", "values": [{"smiles": "C[N+](C)(CCOc1ccccc1)Cc1cccs1", "activation": "0.58%"}, {"smiles": "Nc1ccn([C@@H]2O[C@H](CO)[C@@H](O)C2(F)F)c(=O)n1", "activation": "0.887%"}, {"smiles": "C=COC(=O)C(C)(CC)CCC(C)C", "note": "(stereo not given)", "activation": "-0.422%"}, {"smiles": "CN(C)C(=O)Oc1ccc[n+](C)c1", "Potency": "26.8 µM (active)"}, {"smiles": "NCCCC(N)(C(=O)O)C(F)F", "note": "(stereo not given)", "activation": "0.016%"}, {"smiles": "COc1cc2c(cc1OC)-c1cc3ccc(OC)c(OC)c3c[n+]1CC2", "activation": "0.259% [at 79.2 µM]"}, {"smiles": "CC(C)C1CCC(O)CC1", "note": "(stereo not given)", "activation": "-1.83%"}, {"smiles": "CC(=O)N[C@H]1[C@H]([C@H](O)[C@H](O)CO)OC(C(=O)O)=C[C@@H]1N=C(N)N", "activation": "-0.188%"}, {"smiles": "Cc1ccc(C(=O)c2ccccc2)cc1", "activation": "0.307%"}, {"smiles": "CC(C)CC(C)(N)C#N", "note": "(stereo not given)", "activation": "3.08% [at 79.2 µM]"}, {"smiles": "COc1cc(C(=O)OC(COCCC(C)C)CN2CCOCC2)cc(OC)c1OC", "note": "(stereo not given)", "activation": "-0.398%"}, {"smiles": "CCCCN(CCC(=O)OCC)C(C)=O", "activation": "-1.41%"}, {"smiles": "COc1c(N2CCNC(C)C2)c(F)cc2c(=O)c(C(=O)O)cn(C3CC3)c12", "note": "(stereo not given)", "activation": "-0.347%"}, {"smiles": "CC1=NN(c2cc(S(=O)(=O)O)ccc2Cl)C(=O)C1N=Nc1ccccc1", "note": "(stereo not given)", "activation": "-2.53%"}, {"smiles": "CC/C=C\\CCOC(C)OCC", "note": "(stereo not given)", "activation": "0.0852%"}, {"smiles": "[K+]", "activation": "-0.0724%"}, {"smiles": "CC(C)(C)C(=O)c1ccccc1", "activation": "-1.65%"}, {"smiles": "O=C(CO)[C@@H](O)[C@H](O)[C@H](O)CO", "Potency": "inactive"}, {"smiles": "CCCCCC(=O)OCCc1ccccc1", "activation": "2.95%"}, {"smiles": "CCOc1ccccc1OCC", "activation": "-1.55%"}, {"smiles": "CCCc1nn(C)c2c(=O)[nH]c(-c3cc(S(=O)(=O)N4CCN(C)CC4)ccc3OCC)nc12", "activation": "-3.08%"}, {"smiles": "C=C[Si](OC(C)=O)(OC(C)=O)OC(C)=O", "activation": "1.81%"}, {"smiles": "Cc1ccnc(NS(=O)(=O)c2ccc(N)cc2)n1", "activation": "-0.284% [at 29.2 µM]"}, {"smiles": "CNC(=O)Nc1ccc(Cl)c(Cl)c1", "activation": "-6.52%"}, {"smiles": "CCOC(=O)CCC(=O)OCC", "activation": "0.254%"}, {"smiles": "c1coc(CNc2ncnc3nc[nH]c23)c1", "activation": "-0.731%"}, {"smiles": "CC(N)C12CC3CC(CC(C3)C1)C2", "note": "(stereo not given)", "activation": "0.344%"}, {"smiles": "CC(=O)Nc1ccc(OCC(O)CNC(C)C)cc1", "note": "(stereo not given)", "activation": "-0.112%"}, {"smiles": "CCCCCCC#CC(=O)OC", "activation": "-0.455%"}, {"smiles": "CC(=O)NC(=O)c1ccccc1O", "activation": "0.129%"}, {"smiles": "NCCCC[C@H](N[C@@H](CCc1ccccc1)C(=O)O)C(=O)N1CCC[C@H]1C(=O)O", "activation": "-0.219% [at 29.2 µM]"}, {"smiles": "CCCOC(=O)CC", "activation": "0.0706%"}, {"smiles": "COCCOC[C@H](CC1(C(=O)NC2CCC(C(=O)O)CC2)CCCC1)C(=O)Oc1ccc2c(c1)CCC2", "note": "(stereo not given in full)", "activation": "0.441%"}, {"smiles": "C=C(C)C(=O)OCC1CCCO1", "note": "(stereo not given)", "activation": "0.369%"}, {"smiles": "[Ca+2]", "activation": "-3.45%"}, {"smiles": "CC(COc1ccccc1)NN", "note": "(stereo not given)", "activation": "-0.0876%"}, {"smiles": "O=[N+]([O-])c1ccc(/C=N\\O)o1", "activation": "0.0369%"}, {"smiles": "CCCCCCCCCC[N+](C)(C)[O-]", "activation": "6.04%"}, {"smiles": "O=C(O)CC(C(=O)O)S(=O)(=O)O", "note": "(stereo not given)", "activation": "2.26%"}, {"smiles": "CCCCCCCCCCCCCCCCCCO", "activation": "0.047%"}]}]}
